According to the supplement of paper PMC10338343:
± gives the standard deviation. The full ranking holds about 8,200 sequences; the median of “pre-steady-state target cleavage rate” is about 0.024, and the highest 2% start at about 1.3. The list comes from a sample in which the highest values are over-represented; it also holds similar and randomly drawn sequences.

Tested on: MIWI (PIWIL1) piRISC loaded with L1MC piRNA (30 nt)
Assay: pre-steady-state target cleavage rate (min^-1); MIWI and MILI are mouse PIWI proteins and EfPiwi is from a freshwater sponge; tags in brackets are library labels; higher = faster piRNA-guided slicing of the target
Settings: guide: L1MC piRNA 5'p-UAACUAAAUACUAUGCAAGCUGUAGGUCCU
Method in brief: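 Cleave-'n-Seq measured uncleaved targets by sequencing after a transcribed, DNA-blocked target RNA library […] was mixed with 1 nM active affinity-purified piRISC holding one synthetic guide, with or without 500 nM GTSF1 partner protein, at 33 °C in HEPES–potassium acetate buffer for 0–8 or 0–960 min. Counts were normalised to depth and to weakly complementary targets, three trials were pooled, and k3 was capped at 0.0001 min^-1. A burst-and-steady-state fit gave the pre-steady-state cleavage rate.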

[1] = auxiliary factor: 500 nM mouse GTSF1
[2] = auxiliary factor: none (no GTSF1)
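Also: 1 nM active piRISC with 0.1 nM target library at 33 °C single turnover.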

Sequence	pre-steady-state target cleavage rate [1]	pre-steady-state target cleavage rate [2]
UCGACCUACAGGUUGCAUAGUAUUUAGUUA	1.14 ± 0.053	0.0468 ± 0.0088
AGGACCUACAGCUUGCAUGUAUUUAGUUA	0.485 ± 0.048	0.00718 ± 0.0034
UCGUGCUACAGCUUGCAUAGUAUUUAGUUA	1.38 ± 0.059	0.0704 ± 0.012
UCCUGGAUCAGCUUGAUAGUAUUUAGUUA	0.0664 ± 0.007	0.00393 ± 0.0017
AGGUGGUACAGCUUGCAUAGUAUUUAGAAA	0.19 ± 0.044	0.00559 ± 0.0016
UCGUCCUACAGCUUGCAUAGUAUUUAGAAA	0.469 ± 0.042	0.00751 ± 0.0029
UCCUGGAACAGCUUGCAUAAUAUUUAGUUA	0.559 ± 0.045	0.0418 ± 0.0079
UCGACCUACUGCUUGGAUAGUAUUUAGUUA	1.67 ± 0.068	0.0575 ± 0.0089
UCCUGGAUCAGCUUGCUAAGUAUUUAGUAA	0.00706 ± 0.004	
UGGACCUACAGCUUGUAUAGUAUUUAGUUA	1.77 ± 0.11	0.0563 ± 0.012
UCCACGAUCAGCUUGCAUAGUAUUUAGUUA	1.55 ± 0.058	0.0711 ± 0.013
AGGACCUACAGCUUGGAUAGUAUUUACUUA	0.478 ± 0.054	0.0287 ± 0.0043
UCCUGGAUGAGAUUGCAUAGUAUUUAGUUA	0.117 ± 0.011	0.00369 ± 0.0027
UCCUCCUACAGCUUGCAUAGUAUAUUGUUA	0.368 ± 0.033	0.0145 ± 0.0039
UCCUGGUUCAGCUAGCAUAGUAUUUAGUUA	0.872 ± 0.045	0.0169 ± 0.004
AGGACCUACUGCUUGCAUAGUAUUUAGUUA	1.21 ± 0.049	0.0777 ± 0.012
UGGACCUAUAGCUUGCAUAGUAUUUAGUUA	1.23 ± 0.054	0.0564 ± 0.011
AGGAUCUACAGCUUGCAUAGUAUUUAGUUA	1.7 ± 0.059	0.105 ± 0.017
UCCUGGAUGAGCUUGCAUAGUAUUAUGAAA	0.0112 ± 0.0054	
AGGACCUACAGCUUGCAUAGUAUUUAAUUA	0.357 ± 0.033	0.0325 ± 0.0055
AGGACCUACAGCUUGCAUAGUAAUUAGAAA	0.475 ± 0.071	0.00445 ± 0.0038

Sequence	pre-steady-state target cleavage rate [1]	pre-steady-state target cleavage rate [2]
UGGACCUUCAGCUUGCUUAGUAUUUAGUUA	1.49 ± 0.09	0.0441 ± 0.011
UCGACCUACAGCUUGCAUAGUAUUCUAGUUA	0.882 ± 0.094	0.0316 ± 0.0072
UCCUUCUACAGCUUGCAUAGUAUUUAGUUA	1.02 ± 0.033	0.0527 ± 0.0083
UCCUGCUACAGCUUGCAUUGUUUUUAGUUA	0.0845 ± 0.0095	0.00988 ± 0.0021
AGGACCUACAGCUUGCAUAGAAUUUAGUUA	0.559 ± 0.044	0.0408 ± 0.011
UCGACCUGACAGCUUGCAUAGUAUUUAGUUA	1.25 ± 0.057	0.0632 ± 0.011
UCCACCACAGCUUGCAUAGUAUUUAGUUA	0.992 ± 0.035	0.0505 ± 0.0088
UCCUGCAACAGGUUGCAUAGUAUUUAGUUA	1.11 ± 0.085	0.0208 ± 0.0052
UCCUGGUAUCAGCUUGCAUAGUAUUUAGUUA	0.546 ± 0.06	0.062 ± 0.014
UGGAGGAACAGCUUGCAUAGUAUUUAGAAA	0.364 ± 0.037	0.00934 ± 0.004
UCCUGGAACAGCUACCAUAGUAUUUAGUAA	0.0979 ± 0.017	
UCCACCUUCAGCUUGCAUAGUAUUUAGUAA	0.628 ± 0.038	0.0237 ± 0.0045
UGGACGUUCAGCUUGCAUAGUAUUUAGUUA	1.37 ± 0.052	0.0691 ± 0.012
AGGACCUACAGCAUGGAUAGUAUUUAGUUA	1.57 ± 0.086	0.0502 ± 0.0089
UCCUGCUCAGCUUGCAUAGUAUUUAGUUA	1.09 ± 0.043	0.0636 ± 0.013
AGGACCUACCGCUUGCAUAGUAUUUAGUUA	1.43 ± 0.082	0.0866 ± 0.017
AGGACCUAGAGCUUGCAUAGUUUUUAGUUA	0.343 ± 0.023	0.0238 ± 0.0061
UCCUGCUACAGCUUGCAUAGUAAUUUCAAA	0.278 ± 0.074	
UGGACCUACAGCUUGCAUAGUAUGUAGUUA	0.332 ± 0.041	0.0171 ± 0.0041
UGGAGCUAGAGCUUGCAUAGUAUUUAGUUA	0.707 ± 0.048	0.0402 ± 0.0068
UCCACCUACAGGUUGCAAAGUAUUUAGUUA	1 ± 0.04	0.0166 ± 0.0038

Sequence	pre-steady-state target cleavage rate [1]	pre-steady-state target cleavage rate [2]
AGGACCUACAGCUUGCAUGAGUAUUUAGUUA	0.194 ± 0.068	
UCGACCAAGAGCUUGCAUAGUAUUUAGUUA	0.954 ± 0.04	0.0547 ± 0.011
UCCUCCUACUGCUAGCAUAGUAUUUAGUUA	0.871 ± 0.033	0.0164 ± 0.0031
AGGACCUUCUGCUUGCAUAGUAUUUAGUUA	1.24 ± 0.042	0.082 ± 0.015
UGGACCUACAGCUUGCUUACUAUUUAGUUA	0.493 ± 0.031	0.0127 ± 0.0038
UCCUCGAACAGCUUGCAUAGUAUUUAGAAA	0.474 ± 0.043	0.00694 ± 0.0025
UCCACGUACAGCUUGCUUAGUAUUUAGUUA	1.31 ± 0.058	0.0408 ± 0.0091
UCGACCAACAGCUUGGAUAGUAUUUAGUUA	1.67 ± 0.045	0.0693 ± 0.011
UCCACCAACAGCUUGCAUAGUAUUUAGUUA	1.06 ± 0.037	0.0618 ± 0.011
UGGACCUACAGCUUGCAAAGUAUUUAGUAA	1.13 ± 0.074	0.0219 ± 0.006
UCCUGGAUGUGCGUUGCAUAGUAUUUAGUUA	0.28 ± 0.032	0.00987 ± 0.0029
UCCACCUACAGCUUGCAUAGUAUUUAGUUUA	0.907 ± 0.047	0.0632 ± 0.014
AGUGACCUACAGCUUGCAUAGUAUUUAGUUA	1.38 ± 0.056	0.0885 ± 0.015
UCCUGGAUGUCCUUGGAUAGUAUUUUGUUA	0.0668 ± 0.017	
UGGACCUAAGCUUGCAUAGUAUUUAGUUA	1.27 ± 0.083	0.0446 ± 0.012
UCGACCUACAGCUAGCAUAGUAUUUAGUUA	1.28 ± 0.053	0.0292 ± 0.0072
UCCUGGUACAGCUAGGAUAGUAUUUAGUUA	0.611 ± 0.084	0.00486 ± 0.002
UCCUGGAUGUCGUGCAUAGUAUUUAGUUA	0.031 ± 0.0083	0.00348 ± 0.0032
UCCACCAUCAGCUUGCAUAGUAUUUAGUAA	0.68 ± 0.029	0.0248 ± 0.0047
